PubChem BioAssay (Tox21)
Results filed as inconclusive are left out. The source made the active and inactive calls. Unless noted, calls follow the shape of the dose curve; as a rule, active = well fitted curve in the direction sought with a large enough effect in the repeat runs; inconclusive = weak or mixed curves; inactive = no such curve, though single readings can be large; an effect the other way counts as inactive or inconclusive.

Experiments:
[1] = A CellTox Green Cytotoxicity Assay to monitor cytotoxicity in HepG2 cells - 0 hour (AID 1224882); also: nearly all actives have a fitted effect of over 35% in size
How it was run: (§1)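 Measurements at 0, 8, 16, 24, 32 and 40 h of treatment captured CellTox Green fluorescence in HepG2 cells that had been co-plated with reagent and preincubated 5 h at 37 C/5% CO2.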

[2] = A CellTox Green Cytotoxicity Assay to monitor cytotoxicity in HEK293 cells - 8 hour (AID 1224884); also: nearly all actives have a fitted effect of over 35% in size
How it was run: (§2)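 Tox21 screen in HEK293: membrane-impermeant cyanine dye fluoresces on binding dead-cell DNA; compound pinned 5 h post-seeding, plates held at 37 C, signal read repeatedly through 40 h.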

[3] = qHTS RealTime-Glo MT Cell Viability Assay in HepG2 cells - 16 hour (AID 1224885); also: nearly all actives have a fitted effect of over 50% in size
How it was run: (§3)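 Tox21 10K library screened in qHTS format on HepG2 cells carrying RealTime-Glo reagents. Compounds were added after a 5 h preincubation, and the luminescent signal from continuous culture was measured repeatedly during 40 h treatment.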

[4] = qHTS RealTime-Glo MT Cell Viability Assay in HEK293 cells - 24 hour (AID 1224886); also: top concentration of the series differs between compounds; nearly all actives have a fitted effect of over 50% in size
How it was run: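 Luminescence generated by NanoLuc from substrate produced by living HEK293 cells served as the viability signal. Each value reflects the reading at its stated time point during continuous 40 h compound exposure at 37 C.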

[5] = qHTS RealTime-Glo MT Cell Viability Assay in HEK293 cells - 8 hour (AID 1224887); also: top concentration of the series differs between compounds; nearly all actives have a fitted effect of over 50% in size
How it was run: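 HEK293 + NanoLuc + prosubstrate, 600 cells/well; 5 h, 37 C/5% CO2; compound 23 nL in DMSO by pintool; 37 C; luminescence read at 0, 8, 16, 24, 32 and 40 h time points.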

[6] = A CellTox Green Cytotoxicity Assay to monitor cytotoxicity in HEK293 cells - 16 hour (AID 1224888); also: nearly all actives have a fitted effect of over 35% in size
How it was run: as §2

[7] = qHTS RealTime-Glo MT Cell Viability Assay in HepG2 cells - 0 hour (AID 1224889); also: nearly all actives have a fitted effect of over 50% in size
How it was run: as §3

[8] = qHTS assay to identify small molecule antagonists of the androgen receptor (AR) signaling pathway using the MDA cell line in the presence of 0.5 nM R1881 - cell viability counter screen (AID 1259242); also: nearly all actives have a fitted effect of over 45% in size
How it was run: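 Concentration-response screen of compounds for toxicity in MDA-kb2 reporter cells: 16 hr at 37C with 0.5 nM R1881, endpoint live-cell protease fluorescence measured in the reporter wells.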

[9] = qHTS assay to identify small molecule HDAC inhibitors (AID 1259364);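 also: wild-type HCT-116 cells with endogenous class I/II HDAC activity; top concentration of the series differs between compounds; nearly all actives have a fitted effect of over 45% in size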
How it was run: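 Screening used wild-type human colon HCT-116 cells incubated overnight, dosed with compounds for 2 hours, and assayed with a homogeneous luminogenic HDAC I/II reagent for 30 minutes at room temperature.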

[10] = qHTS assay to identify small molecule HDAC inhibitors - cell viability counter screen (AID 1259365)
How it was run: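 Luminescence from CellTiter-Glo, developed 30min at room temperature, reports viability of wild-type HCT-116 cells treated 2hr with compounds at 37 C and 5% CO2 after overnight plating.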

[11] = qHTS assay to identify small molecule agonists of the sonic hedgehog signaling (Shh) pathway - cell viability counter screen (AID 1259366); also: nearly all actives have a fitted effect of over 50% in size
How it was run: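 Cytotoxicity counter screen run in the same wells as the Shh reporter assay. NIH/3T3 cells carrying a Gli1 response element–driven luciferase were treated with DMSO-dissolved compounds for 24hr, and live-cell protease activity was measured with CellTiter-Fluor.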

[12] = qHTS assay to identify small molecule antagonists of the sonic hedgehog signaling (Shh) pathway - cell viability counter screen (AID 1259367); also: nearly all actives have a fitted effect of over 55% in size
How it was run: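 Fluorescence read-out (CellTiter-Fluor, 1 hr at 37C) taken after 23 hr compound treatment of 3T3 Gli1-Luc cells stimulated with conditioned medium. Cells were seeded at 2,000 per well and pre-incubated 4 hr.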

[13] = qHTS assay to identify small molecule agonists of the sonic hedgehog signaling (Shh) pathway (AID 1259368; calls by dose curve;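 also: NIH/3T3-derived 3T3Gli1-Luc cells carrying a stable Gli1-driven firefly luciferase reporter; series mostly up to about 92 µM; nearly all actives have a fitted effect of over 15% in size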)
How it was run: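 Hedgehog pathway agonism scored by increased firefly luciferase luminescence in 3T3Gli1-Luc cells treated 24 hr at 37 C; detection used a 30 min room-temperature reagent incubation.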

[14] = qHTS assay to identify small molecule antagonists of the sonic hedgehog signaling (Shh) pathway (AID 1259369; calls by dose curve; also: nearly all actives have a fitted effect of over 45% in size)
How it was run: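 NIH/3T3 stable Gli1-Luc clone, 2,000 cells/well, 4hr settle; cpd + conditioned medium 24hr; Luc reagent 30min RT; luminescence.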

[15] = A CellTox Green Cytotoxicity Assay to monitor cytotoxicity in HepG2 cells - 32 hour (AID 1224883); also: nearly all actives have a fitted effect of over 50% in size
How it was run: as §1

[16] = A CellTox Green Cytotoxicity Assay to monitor cytotoxicity in HepG2 cells - 8 hour (AID 1224890); also: nearly all actives have a fitted effect of over 45% in size
How it was run: as §1

[17] = qHTS assay to identify small molecule antagonists of the estrogen receptor alpha (ER-alpha) signaling pathway using the BG1 cell line in the presence of 0.1 nM 17-beta-estradiol - cell viability counter screen (AID 1259241); also: nearly all actives have a fitted effect of over 40% in size
How it was run: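 VM7Luc4E2, 4,000 cells/well, phenol red-free medium + 10% charcoal-stripped FBS; 24 hr plating; cpd + 0.1 nM E2 final, 22 hr 37C/5% CO2; CellTiter-Fluor 30 min, fluorescence.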

[18] = biological target: Estrogen receptor (Homo sapiens) (UniProt P03372); assay: qHTS assay to identify small molecule antagonists of the estrogen receptor alpha (ER-alpha) signaling pathway using the BG1 cell line in the presence of 0.1 nM 17-beta-estradiol (AID 1259244); also: nearly all actives have a fitted effect of over 50% in size
How it was run: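 Compounds were tested against 0.1 nM (final) 17beta-estradiol in VM7Luc4E2 cells, which express full-length ER-alpha and an ERE-luciferase reporter; luminescence was recorded following 22 h exposure.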

[19] = qHTS assay to identify small molecule phospholipidosis (PLD) inducers (AID 1259344; active = well fitted curve in the direction sought with a large enough effect; an effect the other way counts as inactive or inconclusive)
How it was run: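 Read-out is LipidTOX Red fluorescence (ex 595/em 615) imaged in HepG2 cells after 24 h compound exposure at 37 C, with Hoechst nuclear counterstain (ex 352/em 461) allowing per-cell normalisation.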

[20] = biological target: Androgen receptor (Homo sapiens) (UniProt P10275); assay: qHTS assay to identify small molecule antagonists of the androgen receptor (AR) signaling pathway using the MDA cell line in the presence of 0.5 nM R1881 (AID 1259243); also: nearly all actives have a fitted effect of over 50% in size
How it was run: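 With R1881 held at 0.5 nM (final), compound effects on MMTV-luciferase expression in MDA-kb2 cells were scored by luminescence after a 16 hr, 37C incubation.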
% is scaled to controls: 0 for no effect and ±100 for the full control effect.

Chain of Estrogen receptor (Homo sapiens) (P03372 whole entry, looked up): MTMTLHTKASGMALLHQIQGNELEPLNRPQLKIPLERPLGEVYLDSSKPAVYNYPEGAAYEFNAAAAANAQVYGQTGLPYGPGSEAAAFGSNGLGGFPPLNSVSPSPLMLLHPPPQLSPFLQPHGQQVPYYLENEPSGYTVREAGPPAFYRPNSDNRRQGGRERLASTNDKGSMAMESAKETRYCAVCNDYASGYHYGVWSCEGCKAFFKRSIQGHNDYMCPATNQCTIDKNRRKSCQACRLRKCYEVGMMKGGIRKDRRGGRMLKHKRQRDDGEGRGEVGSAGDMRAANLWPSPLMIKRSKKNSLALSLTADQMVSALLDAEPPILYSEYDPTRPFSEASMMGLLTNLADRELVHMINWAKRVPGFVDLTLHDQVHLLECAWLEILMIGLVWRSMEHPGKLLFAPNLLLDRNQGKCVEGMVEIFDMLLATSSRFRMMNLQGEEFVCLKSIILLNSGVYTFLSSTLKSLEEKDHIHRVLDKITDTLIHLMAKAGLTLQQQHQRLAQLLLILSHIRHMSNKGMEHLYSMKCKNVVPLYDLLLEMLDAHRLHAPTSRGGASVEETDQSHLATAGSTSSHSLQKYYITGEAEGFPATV
Chain of Androgen receptor (Homo sapiens) (P10275 whole entry, looked up): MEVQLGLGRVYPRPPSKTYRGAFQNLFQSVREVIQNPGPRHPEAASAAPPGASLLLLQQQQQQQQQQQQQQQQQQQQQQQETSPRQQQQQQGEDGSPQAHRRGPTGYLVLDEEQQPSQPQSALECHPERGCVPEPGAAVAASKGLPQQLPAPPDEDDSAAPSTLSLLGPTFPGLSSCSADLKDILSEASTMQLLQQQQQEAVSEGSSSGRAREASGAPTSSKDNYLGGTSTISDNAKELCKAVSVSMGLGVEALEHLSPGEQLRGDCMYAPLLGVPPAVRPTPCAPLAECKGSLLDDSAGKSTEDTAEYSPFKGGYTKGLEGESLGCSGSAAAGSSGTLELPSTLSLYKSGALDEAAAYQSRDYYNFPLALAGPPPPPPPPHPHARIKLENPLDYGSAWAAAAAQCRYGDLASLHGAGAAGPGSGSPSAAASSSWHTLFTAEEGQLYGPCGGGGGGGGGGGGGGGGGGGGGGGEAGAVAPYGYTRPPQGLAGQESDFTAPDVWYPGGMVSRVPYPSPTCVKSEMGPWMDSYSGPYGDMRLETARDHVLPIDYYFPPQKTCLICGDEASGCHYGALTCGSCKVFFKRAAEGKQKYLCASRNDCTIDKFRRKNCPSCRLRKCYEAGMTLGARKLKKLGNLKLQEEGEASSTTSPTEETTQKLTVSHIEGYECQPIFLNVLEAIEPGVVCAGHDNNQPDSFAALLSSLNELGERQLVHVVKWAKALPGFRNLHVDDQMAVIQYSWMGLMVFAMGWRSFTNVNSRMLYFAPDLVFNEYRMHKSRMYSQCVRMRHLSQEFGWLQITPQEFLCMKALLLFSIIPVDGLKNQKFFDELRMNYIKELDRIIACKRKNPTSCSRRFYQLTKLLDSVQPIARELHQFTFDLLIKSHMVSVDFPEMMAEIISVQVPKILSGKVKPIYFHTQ

c1ccc(CCc2ccccc2)cc1
inactive: Potency [1] | outcome [2] | outcome [3] | Potency [4] | Potency [5] | outcome [6] | Potency [7] | outcome [8] | Potency [9] | outcome [10] | Potency [11] | Potency [12] | outcome [13] | Potency [14]

CCCCc1ccc2c(n1)[C@@H](c1ccc(OC)cc1C[C@H](C)C(=O)O)[C@H](C(=O)O)[C@H]2c1ccc2c(c1)OCO2
inactive: Potency [1] | Potency [15] | Potency [4] | Potency [5] | outcome [6] | Potency [7] | outcome [16] | outcome [17] | outcome [8] | outcome [18] | Potency [9] | outcome [10] | Potency [11] | Potency [12] | outcome [13] | Potency [14]

COc1ccccc1OCC1CNC(=O)O1 (configuration not stated)
inactive: Potency [1] | Potency [15] | Potency [4] | Potency [5] | outcome [6] | Potency [7] | outcome [16] | outcome [17] | outcome [8] | PLD induction [19] 3.13% [at 7.66 µM] | Potency [9] | outcome [10] | Potency [11] | Potency [12] | outcome [13] | Potency [14]

CCCCCCCCCC[N+](C)(C)[O-]
inactive: Potency [1] | outcome [2] | outcome [3] | Potency [4] | Potency [5] | outcome [6] | Potency [7] | outcome [16] | outcome [17] | outcome [8] | Potency [20] | outcome [18] | Potency [9] | outcome [10] | Potency [11] | Potency [12] | Potency [14]

[O-][n+]1cccc(CO)c1
inactive: Potency [1] | Potency [15] | outcome [3] | Potency [4] | Potency [5] | outcome [6] | Potency [7] | outcome [16] | outcome [8] | outcome [18] | outcome [19] | Potency [9] | outcome [10] | Potency [11] | Potency [12] | outcome [13] | Potency [14]

CCOC(=O)CCC(=O)OCC
inactive: Potency [1] | Potency [15] | outcome [3] | Potency [4] | Potency [5] | outcome [6] | Potency [7] | outcome [16] | outcome [17] | outcome [8] | Potency [9] | outcome [10] | Potency [11] | Potency [14]

CC(N)C12CC3CC(CC(C3)C1)C2 (configuration not stated)
inactive: Potency [15] | outcome [2] | outcome [3] | Potency [4] | Potency [5] | outcome [6] | Potency [7] | outcome [16] | outcome [17] | outcome [8] | outcome [18] | outcome [19] | Potency [9] | outcome [10] | Potency [11] | Potency [12] | Potency [14]

Nc1ccn([C@@H]2O[C@H](CO)[C@@H](O)C2(F)F)c(=O)n1
inactive: Potency [1] | Potency [15] | outcome [3] | outcome [6] | Potency [7] | outcome [16] | outcome [17] | outcome [8] | outcome [18] | outcome [19] | Potency [9] | outcome [10] | Potency [11] | Potency [12] | outcome [13] | Potency [14]
